# In PubChem BioAssay (NCATS):
# Inconclusive results are not listed. Active and inactive are the calls of the source. The call rests on the fitted dose curve; in most records, active means well fitted cell-killing curve with a large enough effect; inconclusive means small, poorly fitted or top-dose-only effect; inactive means flat fitted curve, though single readings scatter.
# Experiment: Cell Viability - LYMP2-016 (AID 984); further: nearly all actives have a fitted effect of over 55% in size
# Details: LYMP2-016 lymphoblastoid cell viability, qHTS; series mostly up to 92.2 µM; activity change, negative = cytotoxicity: at the top concentration
# Source text: NIH Chemical Genomics Center [NCGC]
# NIH Molecular Libraries Screening Centers Network [MLSCN]
# National Institutes of Environmental Health Sciences [NIEHS]
# National Toxicology Program [NTP]
# We have developed a 1536-well cell-based assay for quantitative high throughput screening (qHTS) against a number of cell lines to determine in vitro cytotoxicity of small molecules. This particular assay uses a human lymphoblastoid cell line (LYMP2-016) purchased from Coriell Institute for Medical Research.
# NCGC Assay Protocol Summary:
# The CellTiter-Glo luminescent cell viability assay (Promega) is a homogeneous method to measure the number of viable cells in culture. The end point readout of this assay is based on quantitation of intracellular ATP, an indicator of metabolic activity, using the luciferase reaction. Luciferase catalyzes the oxidation of beetle Luciferin to oxyluciferin and light in the presence of ATP. The luminescent signal is proportional to amount of ATP present.
# Using the CellTiter-Glo luminescent cell viability assay, the amount of cellular ATP was measured in the lymphoblastoid cell line with complete culture medium following compound treatment for 24 hours. The assay was performed in opaque white Kalypsys 1536-well plates. In the screen, tetraoctylammonium bromide was used as positive control. Library compounds were measured for their ability to cause acute toxicity in the cell line, as reflected by a decrease in intracellular ATP levels, in a concentration-dependent manner. […] AC50 values were determined from concentration-response data modeled with the standard Hill equation.
# qHTS protocol for CellTiter Glo lymphoblastoid cellular assay
# [Step] [Parameter] [Value] [Description]
# 1. Reagent; 5 uL; 2500 lymphoblastoid cells/well
# 2. Time; 5 hr; 37 C incubation
# 4. Controls; 23 nL; Tetraoctylammonium bromide 6.4pM to 92 uM
# 5. Time; 24 hr; 37 C incubation
# 6. Reagent; 5 uL; CellTiter Glo reagent
# 7. Time; 30 min; Room Temperature
# 8. Detection; Luminescence; Viewlux plate reader
# Keywords: cell viability, cytotoxicity, lymphoblastoid cell line, luminescence, NTPHTS, NTPHTS_NCGC, NIEHS, DSSTox, MLSMR, MLSCN, NIH Roadmap, qHTS, NCGC
# On the % scale 0 is the no-effect control and ±100 the full control effect; potency means the concentration at half of the fitted maximal effect.
Compound,"activity change, negative = cytotoxicity",Potency
NC(N)=NC(N)=NCCc1ccccc1,-20.6% (inactive),
NNC(=O)c1ccncc1,-4.54% (inactive),
Cc1cc(NS(=O)(=O)c2ccc(N)cc2)no1,-8.38% (inactive),
C[C@]12C=CC(=O)C=C1CC[C@@H]1[C@@H]2C(=O)C[C@@]2(C)[C@H]1CC[C@]2(O)C(=O)CO,-3.78% (inactive),
CN(C)c1ccc(C(=C2C=CC(=[N+](C)C)C=C2)c2ccc(N(C)C)cc2)cc1,,2000 nM (active)
O=C(O)c1cc(=O)[nH]c(=O)[nH]1,-8.52% (inactive),
Cc1ccnc2c1NC(=O)c1cccnc1N2C1CC1,-5.12% (inactive),
Cc1ncc([N+](=O)[O-])n1CCO,-3.21% (inactive),
CCc1cc(C(N)=S)ccn1,-6.15% (inactive),
Cc1nnc(NS(=O)(=O)c2ccc(N)cc2)s1,-11.5% (inactive),
CC1=NN(c2ccccc2)C(=O)C1,-9.5% (inactive),
Cc1noc(NS(=O)(=O)c2ccc(N)cc2)c1C,-6.79% (inactive),
CC[C@H](C)C(=O)O[C@H]1C[C@@H](C)C=C2C=C[C@H](C)[C@H](CC[C@@H]3C[C@@H](O)CC(=O)O3)[C@H]21,-22.8% (inactive),
O=C(N[C@H](CO)[C@H](O)c1ccc([N+](=O)[O-])cc1)C(Cl)Cl,-8.1% (inactive),
